Screening results deposited in PubChem by several laboratories.
A selection: hits, their analogues and other compounds. The true share with any hit is near 27%.
CYP2C19 inh – inhibitors of human CYP2C19; CYP2C19 Supersomes, luciferin-H EGE luminescence, 30 min; inhibition, % at 5 µM; actives 21% (n = 96,000);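 active means CYP2C19 inhibition above a set limit at 5 µM in the primary screen, cut at about 50% in these data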;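 further: plate controls were negative control wells for no effect and 2.5 mM tranylcypromine positive control for full effect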
CYP2C9 act – activators of human CYP2C9; actives 1.4% (n = 96,000); activation factor at 5 µM; recombinant CYP2C9, luciferin-H conversion, luminescence; stronger effect = higher value; factor 1 = untreated enzyme, 0 = blocked; P11712; AID 1024;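 active means activation factor of 2 or more for CYP2C9 at a 5 µM dose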;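 further: 0 = sulfaphenazole-blocked wells and 1 = vehicle-only wells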
Target sequence (P11712 whole entry, looked up): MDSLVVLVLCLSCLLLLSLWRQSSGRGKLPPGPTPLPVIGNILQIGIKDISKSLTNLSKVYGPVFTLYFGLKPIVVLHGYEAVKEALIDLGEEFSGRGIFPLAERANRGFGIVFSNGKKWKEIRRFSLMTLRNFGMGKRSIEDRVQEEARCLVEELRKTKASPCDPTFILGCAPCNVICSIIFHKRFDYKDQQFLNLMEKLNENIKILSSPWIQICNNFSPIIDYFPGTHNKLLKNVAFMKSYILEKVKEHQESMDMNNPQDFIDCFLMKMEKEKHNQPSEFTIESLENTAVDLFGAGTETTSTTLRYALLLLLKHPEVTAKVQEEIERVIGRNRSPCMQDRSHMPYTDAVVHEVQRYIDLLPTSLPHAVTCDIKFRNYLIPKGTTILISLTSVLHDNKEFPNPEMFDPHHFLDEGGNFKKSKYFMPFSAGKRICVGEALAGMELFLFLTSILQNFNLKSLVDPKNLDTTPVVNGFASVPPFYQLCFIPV
CYP2C9 inh – inhibitors of human CYP2C9; P11712; CYP2C9 Supersomes, luciferin-H conversion, luminescence; inhibition, % at 5 µM; actives 20% (n = 96,000);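 active means blocking of liver enzyme CYP2C9 beyond about 50% at 5 µM, limit read from the data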
CYP2C19 act – increases human CYP2C19 enzyme activity; P33261; recombinant CYP2C19, luciferin-H EGE luminescence; stronger effect = higher value; 0 = fully inhibited enzyme, 1 = untreated enzyme; activation factor at 5 µM; 96,000 tested, under 10 active;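 active means activation factor of at least 2 at 5 µM in the primary screen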;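 further: 0 = wells with 2.5 mM tranylcypromine and 1 = vehicle-only wells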
sEH inh – inhibitors of human soluble epoxide hydrolase | P34913 | recombinant human sEH enzymatic activity assay | inhibition, % at 2 µM | actives 0.34% (n = 91,000) | AID 707; in the data active means inhibition above about 80%
sEH activator – activators of human soluble epoxide hydrolase; P34913; purified human sEH enzymatic activity, activator screen; activation, % at 2 µM; actives 0.04% (n = 91,000); AID 717; in the data active means activation above about 37%
The depositor's hits bear a star; · = not tested or not shown.

SMILES	CYP2C19 inh	CYP2C9 act	CYP2C9 inh	CYP2C19 act	sEH inh	sEH activator
NC(=O)c1cnn(Cc2ccc(Cl)cc2)c1N	-5	1	3	1	-10	12
CCC1CCCCN1C(=O)CSc1nc2c([nH]c3ccccc32)c(=O)n1C (stereo not drawn)	·	·	·	·	-12	13
O=[N+]([O-])c1cccc(-c2nc(-c3cccs3)c(-c3cccs3)[nH]2)c1	12	0.4	58*	0.9	3	-3
Cn1c(C(O)c2ccc3c(c2)OCO3)nc2ccccc21 (stereo not drawn)	97*	0.4	62*	0	0	0
O=C(Nc1sccc1C(=O)N1CCOCC1)c1cccnc1	-4	1.1	-10	1	12	-11
C=CCC(Nc1ccco1)c1ccccc1 (stereo not drawn)	-10	1.1	-10	1.1	4	-6
O=C(CCCC(=O)OCC(Cl)=C(Cl)Cl)Nc1cccc(F)c1	27	1	-2	0.7	-3	6
COc1cc(OC)c(C2=NOC(C(=O)NCc3ccc4c(c3)OCO4)C2)cc1Cl (stereo not drawn)	93*	1.2	-16	0.1	·	·
N/C(=N\OC(=O)c1ccc(Cl)cc1)c1ccccn1	2	0.7	34	1	-7	8
O=C(c1cc2ccccc2oc1=O)N1CCSC1c1ccco1 (stereo not drawn)	56*	2.5*	-155	0.4	9	-8
COc1ccccc1OCC(=O)Nc1cccc(-c2nc3ccccc3o2)c1	30	0.5	48	0.7	8	-6
Cc1nn(C)c(=O)n1-c1ccc(OCc2ccccc2)cc1	56*	0.7	33	0.4	·	·
O=S(=O)(N/N=C\C=C\c1ccccc1)c1ccccc1	·	·	·	·	0	2
COc1ccc(S(=O)(=O)N2CCN(c3ccc4nnc(-c5ccccc5)n4n3)CC2)cc1	76*	0.1	87*	0.2	-10	9
O=C(CCC1(C(=O)O)CCC(=O)NC1)NCc1ccccc1 (stereo not drawn)	3	1	-4	1	-4	1
CCC(c1nnnn1Cc1ccco1)N1CCC(C(N)=O)CC1 (stereo not drawn)	2	1.1	-5	1	4	-4
CCOC(=O)C1(C(F)(F)F)N=C(C(F)(F)F)Nc2ccccc21 (stereo not drawn)	54*	0.3	66*	0.5	-10	10
CCOc1cc(-c2noc(N)c2C#N)cc(OCC)c1OCC	42	0.5	53*	0.6	-4	1
COc1cc(-c2nn3c(-c4ccccc4)nnc3s2)cc(OC)c1OC	74*	0.3	72*	0.3	8	-7
CCC(=O)c1c[nH]c(C(=O)NCCCn2ccnc2)c1	76*	0.2	83*	0.2	-2	6
O=C(NCc1ccco1)c1cc2nc(-c3cccs3)cc(C(F)(F)F)n2n1	31	0.4	56*	0.7	-2	2
CCn1c(SCC(=O)Nc2ccccc2N2CCCCC2)nc2c1c(=O)n(C)c(=O)n2C	39	0.2	79*	0.6	1	1
COCCOC(=O)c1c(C)oc2ccc(OC(=O)c3c(OC)cccc3OC)cc12	93*	0	96*	0.1	-15	16
Cn1c(=O)n(CCCOc2ccc(Cl)cc2)c2ccccc21	76*	0.9	12	0.2	9	-6
Cc1cc(C)c(NC(=O)C(C)Sc2nc3ccc(N4C(=O)c5ccccc5C4=O)cc3s2)c(C)c1 (stereo not drawn)	15	0.9	14	0.8	-10	8
SMILES	CYP2C19 inh	CYP2C9 act	CYP2C9 inh	CYP2C19 act	sEH inh	sEH activator
CCOC(=O)c1nnc2cc(-c3ccc(Br)cc3)nn2c1C	0	1	-2	1	-4	4
COCCn1c(SC(C)C(=O)Nc2ncc(Cl)cc2Cl)nc2ccccc21 (stereo not drawn)	68*	0.9	14	0.3	-3	1
O=C(CCn1cccc1)NC1CCCc2ccccc21 (stereo not drawn)	12	1	2	0.9	-13	12
O=C(CNS(=O)(=O)c1ccccc1)Nc1ccc(C(F)(F)F)cc1	51*	0.7	30	0.5	9	-6
CN(C)CC(C)(C)CNS(=O)(=O)c1ccc(Cl)c(Cl)c1	83*	0.5	50*	0.2	-5	4
Cc1ccc(-c2cc(C(F)F)nc(N3CCC(C)CC3)n2)cc1	12	0.5	55*	0.9	-13	16
CCc1nc(SCC(=O)c2ccc(Cl)s2)c2oc3ccccc3c2n1	42	0.3	75*	0.6	-8	8
C/C(N)=C(/C#N)C(=O)COC(=O)c1cc(S(=O)(=O)N2CCCCC2)ccc1C	51*	0.8	20	0.5	-10	10
CC(C)(C)OC(=O)N1CCOCCOCCN(C(=O)OC(C)(C)C)CCOCCOCC1	-2	1	0	1	7	-4
COCCn1nnnc1C(c1cccs1)N1CCN(c2cccc(C(F)(F)F)c2)CC1 (stereo not drawn)	36	0.7	28	0.6	5	-3
O=C(CCN1CCCC1)Nc1ccccc1	0	1.1	-6	1	3	-5
Cc1ccc(S(=O)(=O)N2CCN(C3CC(=O)N(CCc4ccccc4)C3=O)CC2)cc1C (stereo not drawn)	50*	1.5	-46	0.5	·	·
Cc1cc(C)nc(NS(=O)(=O)c2ccccc2)n1	-18	1.2	-18	1.2	19	-18
NC(=O)CSc1nnc(Cn2c(=O)sc3ccccc32)n1-c1cccc(Cl)c1	1	0.9	8	1	-7	8
COc1ccccc1CNC(=O)CCCOc1cc(=O)n(C)c2ccccc12	4	1.3	-28	1	0	3
CCOC(=O)C1=C(C)N=C2SC(C)C(=O)N2C1c1ccc(OC(C)=O)c(OC)c1 (stereo not drawn)	·	·	·	·	-4	2
Cc1ccc(Cc2nnc3n(-c4cccc(C)c4)nc(C(=O)c4ccccc4)n3c2=O)cc1	·	·	·	·	1	-1
CCNS(=O)(=O)c1ccc(OC)c(C)c1	24	2.7*	-174	0.8	-8	11
O=C(Nc1nccs1)c1cccc(S(=O)(=O)N2CCCCC2)c1	94*	0.3	68*	0.1	12	-10
O=C(CCCCCN1C(=O)CCC1=O)Nc1ccc2c(c1)OCCO2	10	0.7	26	0.9	15	-14
CC(C)(C)n1nnnc1C(c1cccs1)N(Cc1cccnc1)Cc1ccccc1Cl (stereo not drawn)	96*	0.1	92*	0	18	-15
COC(=O)c1ccc(Sc2nnnn2-c2ccccc2)c([N+](=O)[O-])c1	66*	1.1	-7	0.3	-14	16
O=Nc1c(O)n(Cc2ccc(Cl)cc2Cl)c2ccccc12	33	0.4	60*	0.7	-15	14
